# Screening results from PubChem.
# TDP1 cell CPT = DT40-hTDP1 cell growth loss with CPT; chicken DT40 Tdp1-/-;hTDP1 cells + 20 nM CPT, ATP luminescence, 48 h; Potency, µM (highest dose often 46.2 µM), for the others: at the top dose activity change, negative = growth inhibition, most hits filed as inhibitors; hit rate 12% among 420,000; AID 686979; note: potency is the fitted concentration of half-maximal effect; % is set by controls: 0 for no effect and ±100 for the full control effect; nearly all actives have a fitted effect of over 55% in size
#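 Cell growth measured by CellTiter-Glo luminescence after a minimum 48 h, 37 C compound exposure with 20 nM CPT in Tdp1-knockout DT40 cells stably expressing hTDP1, seeded 400/well; qHTS titration format.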
# TDP1 cell noCPT = qHTS for Inhibitors of human tyrosyl-DNA phosphodiesterase 1 (TDP1): qHTS in cells in absence of CPT; DT40 Tdp1-/- hTDP1 cells, no CPT, ATP luminescence, 48 h; Potency, µM (highest dose often 46.2 µM), inactives show top-dose activity change, negative = growth inhibition, hits mostly inhibitors; AID 686978, 2013; hit rate 15% among 420,000; note: potency is the fitted concentration of half-maximal effect; % is set by controls: 0 for no effect and ±100 for the full control effect; nearly all actives have a fitted effect of over 55% in size
#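 Seeded 400 DT40-hTDP1 cells/well (vehicle DMSO, no 20 nM CPT); pinned compounds; ≥48 hr at 37 °C; CellTiter-Glo luminescence as viability measure.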
# HepG2 tox = counter-screen for TGF-b inhibitors: cytotoxicity in HepG2 cells. HepG2 CAGA-GFP viability, ATP luminescence, 18 h. Potency, µM (highest dose often 46.1 µM), for inactives: at the top dose activity change, negative = cytotoxicity, most hits filed as cytotoxic. hit rate 0.76% among 410,000; note: potency is the fitted concentration of half-maximal effect
#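 CellTiter-Glo luminescence gave cytotoxicity after 18 hours at 37 degrees C. The cells were HepG2 CAGA-GFP in 1% FBS DMEM, stimulated with 500 pg/mL TGF-beta after compound addition. %Activity was normalised to no-cell wells (complete cell-killing) and DMSO (no toxicity), and curves were fitted and classified.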
# TDP1 block = blocks human tyrosyl-DNA phosphodiesterase 1. Q9NUW8. recombinant TDP1, AlphaScreen DNA substrate cleavage. Potency, µM (titrated, usually from 130 µM), without a hit: at the highest dose activity change, negative = inhibition, usual class: inhibitors. hit rate 0.28% among 350,000. AID 485290; note: potency is the fitted concentration of half-maximal effect; % is set by controls: 0 for no effect and ±100 for the full control effect; nearly all actives have a fitted effect of over 40% in size
# Target sequence (Q9NUW8 whole entry, looked up): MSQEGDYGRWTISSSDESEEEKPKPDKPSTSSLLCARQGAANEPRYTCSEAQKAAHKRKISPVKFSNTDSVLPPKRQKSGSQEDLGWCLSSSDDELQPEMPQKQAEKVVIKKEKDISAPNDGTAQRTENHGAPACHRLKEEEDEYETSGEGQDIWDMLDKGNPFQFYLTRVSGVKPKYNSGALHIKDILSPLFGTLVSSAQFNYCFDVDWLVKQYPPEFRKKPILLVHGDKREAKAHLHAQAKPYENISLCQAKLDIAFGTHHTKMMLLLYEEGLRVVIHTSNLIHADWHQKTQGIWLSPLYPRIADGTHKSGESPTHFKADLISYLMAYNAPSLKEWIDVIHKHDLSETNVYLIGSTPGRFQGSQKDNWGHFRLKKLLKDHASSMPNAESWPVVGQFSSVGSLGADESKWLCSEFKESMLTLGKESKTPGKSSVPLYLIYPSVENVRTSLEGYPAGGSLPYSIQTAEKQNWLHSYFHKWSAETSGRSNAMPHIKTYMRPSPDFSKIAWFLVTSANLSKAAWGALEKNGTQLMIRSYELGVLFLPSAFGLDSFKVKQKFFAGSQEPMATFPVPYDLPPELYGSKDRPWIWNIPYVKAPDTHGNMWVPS
#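 E. coli-derived human Tdp1, 1 nM final. Cpd preinc 15 min RT; substrate 15 nM final, 5 min RT; AS bead mix 10 ug/ml final, 10 min RT. Signal loss = tyrosine-FITC cleavage. No-enzyme wells = max signal.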
# IL1B secr inh = inhibitors of inflammasome signaling (IL-1 beta secretion). THP-1 LPS/ATP IL-1B secretion, AlphaLISA, 16 h; active compounds read low. activity change, % at 57.5 µM. hit rate 4.7% among 360,000; in the data active = activity change below about -50%; inconclusive = mostly about -30% to -49%; note: % is set by controls: 0 for no effect and ±100 for the full control effect
#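 THP-1 cells pretreated 1 hr with compounds (up to 57.5 uM final), then stimulated with LPS (250 ng/mL final) plus ATP (1.25 mM final); secreted IL-1B measured by AlphaLISA after 16 hr, decreased signal indicating inhibition.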
# TGFb inhibitor = blocks TGF-b signaling; HepG2 CAGA-GFP TGF-b/SMAD3 reporter, GFP fluorescence, 18 h; TGF-beta stimulated, 500 pg/mL final; Potency, µM (titrated, usually from 46.1 µM), inactives show top-dose activity, negative = inhibition, actives largely listed as inhibitors; hit rate 1.2% among 410,000; note: potency is the fitted concentration of half-maximal effect; % is set by controls: 0 for no effect and ±100 for the full control effect; nearly all actives have a fitted effect of over 65% in size
#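 First, reporter cells (HEPG2 CAGA-GFP) rested 2 h at 37 degrees C. Next, compounds were pinned in and TGF-beta added to 500 pg/mL final. After 18 h, GFP was imaged per cell and summed per well.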
# Active calls of the source: *; ? = inconclusive; nt = not tested or not shown; [ ] = remark or other dose. Most compounds without a hit are left out; they make up all but 18% or so of the library. Unless noted, calls come from the whole dose curve; as a rule, active = well fitted curve in the direction sought with a large enough effect; inconclusive = small, poorly fitted or top-dose-only effect, or another doubt; inactive = no such curve, though single readings can be large; an effect the other way counts as inactive or inconclusive.
SMILES,TDP1 cell CPT,TDP1 cell noCPT,HepG2 tox,TDP1 block,IL1B secr inh,TGFb inhibitor
Cn1c(=O)oc2cc(S(=O)(=O)CCC(=O)N3CCN(c4ccccc4)CC3)ccc21,-24%,27%,0%,3%,3,5%
CCc1c(C)nc2cc(-c3cc(OC)cc(OC)c3)nn2c1N1CCN(CCN2CCOCC2)CC1,23µM*,16µM*,16%,6%,?,-1%
COc1cc(C(=O)N/N=C/c2cc([N+](=O)[O-])cs2)cc(OC)c1OC,0.82µM*,1µM*,-5%,-5%,22,-23%
COc1cccc(NC(=O)C2CCC(CNC(=O)[C@@H]3Cc4ccccc4CN3)CC2)c1 (stereo not given in full),-10%,15%,-34%,2%,0,-1%
CCc1cc2ccc(C)cc2nc1SCC(=O)NC1CCCC1,-2%,-2%,-4%,nt,-21,11%
CCn1cc(C(=O)NCc2ccccc2)c(=O)c2cc(F)c(N3CCN(C(=O)c4ccco4)CC3)cc21,10µM*,9.2µM*,-49%,10%,-64*,20µM*
COc1ccc(-n2nnnc2SCC(=O)Nc2nnc(C)s2)cc1,6.3µM*,5.6µM*,-4%,2%,20,-3%
O=C(CSc1ccc(Cl)cc1)Nc1ccc(N2CCN(C(=O)c3ccco3)CC2)cc1,?,23µM*,-18%,5%,-68*,?
COc1ccc(Cl)cc1NC(=S)NCCC(c1ccccc1)c1ccccc1,23µM*,23µM*,-34%,3%,5,?
Cc1nc2c(OCCOc3ccccc3)cccn2c1N(C)C(=O)CCC1CCCC1,?,?,-16%,nt,146,?
COc1ccc(CCNc2ncnc3sccc23)cc1OC,0.16µM*,0.29µM*,4%,3%,-8,0%
COc1ccc(Nc2ncnc3ccc(Br)cc23)cc1OC,18µM*,?,-40%,nt,-14,-16%
CC(C)c1ccc(/C=N/n2c(COc3ccccc3)n[nH]c2=S)cc1,?,?,-36%,nt,-19,?
CC1(C)CCC[C@]2(C)[C@H]3Cc4cc(O)ccc4O[C@]3(C)CC[C@@H]12,18µM*,?,-23%,5%,38,?
O=C(NCc1ccc2c(c1)CCN2C(=O)c1ccncc1)c1cccc(Cl)c1,21µM*,?,-2%,3%,nt,21%
Cn1c(=N)n(CC(=O)c2ccc(Br)s2)c2ccccc21,26µM*,18µM*,-52%,-2%,-95*,1%
CNS(=O)(=O)c1cn(CC(=O)Nc2ccc(C)cc2C)cc1S(=O)(=O)NC,-5%,-4%,-21%,6%,nt,-18%
C#CCNc1cc(-c2ccccc2)nc2ncnn12,-7%,3%,-3%,1%,21,2%
Cc1ccc(Cl)cc1N1CCN(C2CCCCC2NS(=O)(=O)c2ccccc2)CC1 (stereo not given),16µM*,18µM*,11%,0%,21,6%
COc1ccccc1CNC(=O)Nc1cccs1,?,?,-6%,7%,14,-2%
Cc1nc2c(C(=O)NCCCN(CC(C)C)CC(C)C)cnn2c(C)c1Cc1c(F)cccc1Cl,23µM*,21µM*,9%,5%,nt,-3%
CC(C)(C)OC(=O)N1CCC(c2c(C(=O)NCC3CCN(C4CCCC4)C3)cnn2-c2ccccc2Cl)CC1 (stereo not given),?,?,-35%,1%,-14,?
Cc1ccc(C)c(NC(=O)C2CCCN(c3nc4ccccc4s3)C2)c1 (stereo not given),?,?,-64%,0%,nt,?
O=C(CCc1ccccc1)NC(c1cccs1)c1cc(Cl)c2cccnc2c1O (stereo not given),3.7µM*,4.1µM*,-1%,-5%,109,?
CCN(CC(O)COc1ccc(OCC(O)CN(CC)C2CCCCC2)cc1)C1CCCCC1 (stereo not given),?,?,-33%,nt,-66*,17%
SMILES,TDP1 cell CPT,TDP1 cell noCPT,HepG2 tox,TDP1 block,IL1B secr inh,TGFb inhibitor
Cc1ccc(S(=O)(=O)N2CCC(C(=O)OC(C)C(=O)N(C)c3ccccc3)CC2)cc1C (stereo not given),?,?,-8%,2%,-3,-16%
COc1ccc(C(=O)N/N=C/c2ccccn2)cc1OC,?,?,-33%,8%,-5,3%
CCN1C(=O)c2ccccc2Sc2ccc(C(=O)O)cc21,20%,17%,-3%,nt,18,0%
CCOc1ccccc1N(C)C(=O)c1ccc2c(=O)n3c(nc2c1)CCCCC3,?,-25%,-11%,2%,0,-2%
Cc1ccc(S(=O)(=O)N2c3ccccc3OCC2c2ccccc2)cc1 (stereo not given),29µM*,16µM*,-18%,-5%,5,-9%
CCC(=O)N1CCN(c2ccc(NC(=O)c3ccc(Br)o3)cc2)CC1,-8%,-14%,-10%,5%,-56*,0%
COc1ccc(C)cc1-n1nnnc1SCC(=O)Nc1cc(C)on1,?,?,-14%,3%,-5,-5%
OC1(c2cccc(C(F)(F)F)c2)CCN(Cc2nnnn2Cc2ccccc2)CC1,?,?,-27%,2%,-70*,?
Cc1cccc(OCC(=O)Nc2cccc3cccnc23)c1C,nt,nt,5%,-2%,nt,11%
CCCCCCCC1CC(/C(C)=N/NC(N)=O)OC1=O (stereo not given),18µM*,?,1%,-3%,14,-27%
COc1cc(OC)c2c(-c3ccccc3)cc(=O)oc2c1C(CC(=O)N1CCOCC1)c1ccc2c(c1)OCO2 (stereo not given),?,?,11%,9%,-3,-12%
